Screens from PubChem BioAssay.
Hits are enriched below; roughly 15% of the tested compounds scored in any of these assays.
TDP1 cell CPT: qHTS for Inhibitors of human tyrosyl-DNA phosphodiesterase 1 (TDP1): qHTS in cells in presence of CPT | chicken DT40 Tdp1-/-;hTDP1 cells + 20 nM CPT, ATP luminescence, 48 h | Potency, µM (series often up to 46.2 µM), for inactives: at the top dose activity change, negative = growth inhibition, usual class: inhibitors | 420,000 compounds, 12% hits | AID 686979, 2013; further: nearly all actives have a fitted effect of over 55% in size
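Chicken DT40 Tdp1-/- cells stably complemented with human TDP1 were seeded at 400 cells/well in medium containing 20 nM camptothecin, exposed to pin-transferred compounds, and grown at 37 °C for at least 48 hr. Viability was read as ATP luminescence.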
DT40 TDP1 no CPT: qHTS for Inhibitors of human tyrosyl-DNA phosphodiesterase 1 (TDP1): qHTS in cells in absence of CPT. DT40 Tdp1-/- hTDP1 cells, no CPT, ATP luminescence, 48 h. Potency, µM (titrated, usually from 46.2 µM), for inactives: top-dose activity change, negative = growth inhibition, hits mostly inhibitors. 420,000 compounds, 15% hits. AID 686978, 2013; further: nearly all actives have a fitted effect of over 55% in size
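Growth of hTDP1-complemented DT40 Tdp1-knockout cells is measured by ATP luminescence after at least 48 hr compound exposure at 37 °C, with DMSO substituting for the 20 nM CPT used in the parallel screen.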
ELG1 DNA repair: qHTS screen for small molecules that inhibit ELG1-dependent DNA repair in human embryonic kidney (HEK293T) cells expressing luciferase-tagged ELG1; HEK293T ELG1-luciferase reporter, luminescence, 16 h; DNA damage induced by 5-fluorouridine; Potency, µM (doses to about 46.1 µM), without a hit: at the top dose activity change, negative = inhibition, hits mostly inhibitors; 330,000 compounds, 2.3% hits; further: nearly all actives have a fitted effect of over 55% in size
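Reporter activity after DNA damage by 5-fluorouridine is monitored. Compound-treated cells incubate 16 hr at 37 °C, then ONE-Glo is added for 30 min before luminescence reading.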
RORg inh: qHTS for inhibitors of ROR gamma transcriptional activity; Nuclear receptor ROR-gamma (Mus musculus), P51450; Drosophila S2 Gal4-RORgamma UAS-luciferase reporter, 20 h; Potency, µM (titrated, usually from 53.6 µM), for inactives: at the highest dose activity change, negative = inhibition, usual class: inhibitors; 310,000 compounds, 5.4% hits; AID 2551, 2010; further: nearly all actives have a fitted effect of over 60% in size
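A Gal4/UAS one-hybrid system in insect cells: metallothionein-promoter Gal4–ROR gamma fusion plus Photinus luciferase reporter. Copper sulfate 700 uM final, 20 hr ambient incubation, luminescent detection after 10 min with reagent.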
Gal4-VP16 FLuc: VP16 counterscreen qHTS for inhibitors of ROR gamma transcriptional activity | Drosophila S2 Gal4-VP16 UAS-luciferase, luminescence, 20 h | Potency, µM (highest dose often 53.6 µM), without a hit: at the top dose activity, negative = inhibition, hits mostly inhibitors | 310,000 compounds, 3.5% hits | AID 2546, 2010;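 further: Gal4-VP16 expression switched on by copper sulfate through the metallothionein promoter; nearly all actives have a fitted effect of over 50% in size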
ALOX12 inh: Primary qHTS assay for inhibitors of human arachidonate 12S-lipoxygenase (ALOX12): Round 2 | Polyunsaturated fatty acid lipoxygenase ALOX12 (Homo sapiens), P18054 | purified 12hLO, xylenol orange hydroperoxide absorbance | Potency, µM (titrated, usually from 108 µM), for inactives: at the highest dose activity change, negative = inhibition, usual class: inhibitors | 580,000 compounds, 1.1% hits
Target sequence (P18054 whole entry, looked up): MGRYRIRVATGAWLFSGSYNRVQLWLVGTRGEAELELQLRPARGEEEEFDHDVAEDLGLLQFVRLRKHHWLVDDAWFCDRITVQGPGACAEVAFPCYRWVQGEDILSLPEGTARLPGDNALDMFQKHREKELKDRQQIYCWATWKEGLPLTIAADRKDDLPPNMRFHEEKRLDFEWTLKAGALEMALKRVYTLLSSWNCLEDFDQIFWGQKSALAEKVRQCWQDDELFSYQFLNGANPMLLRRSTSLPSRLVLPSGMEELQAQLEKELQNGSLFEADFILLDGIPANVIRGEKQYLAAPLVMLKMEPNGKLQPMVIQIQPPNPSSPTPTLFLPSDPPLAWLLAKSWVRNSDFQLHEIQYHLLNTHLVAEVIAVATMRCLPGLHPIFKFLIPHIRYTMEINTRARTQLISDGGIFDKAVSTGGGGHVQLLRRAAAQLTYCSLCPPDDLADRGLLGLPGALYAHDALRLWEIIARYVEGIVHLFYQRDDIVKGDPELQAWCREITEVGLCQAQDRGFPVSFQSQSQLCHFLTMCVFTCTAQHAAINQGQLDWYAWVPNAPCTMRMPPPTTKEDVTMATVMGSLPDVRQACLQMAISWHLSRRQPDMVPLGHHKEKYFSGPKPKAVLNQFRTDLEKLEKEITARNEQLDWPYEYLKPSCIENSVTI
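Purified human 12hLO at 150 nM in 25 mM Hepes, 0.01% Triton X-100, pH 7.0, preincubated 15 min at room temperature with compound. Reaction started with 40 uM arachidonic acid, 30 min at room temperature. Hydroperoxide measured by Fe-xylenol orange, 573/405 nm absorbance ratio.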
Starred values were filed as active, the others as inactive; ? = inconclusive; . = no result shown; [ ] = remark or other dose. The call rests on the fitted dose curve; in most records, active means well fitted curve in the direction sought with a large enough effect; inconclusive means small, poorly fitted or top-dose-only effect, or another doubt; inactive means no such curve, though single readings can be large; an effect the other way counts as inactive or inconclusive. On the % scale 0 is the no-effect control and ±100 the full control effect; potency means the concentration at half of the fitted maximal effect.

SMILES	TDP1 cell CPT	DT40 TDP1 no CPT	ELG1 DNA repair	RORg inh	Gal4-VP16 FLuc	ALOX12 inh
Cc1ccc(Cn2c(C(=O)Nc3cccc(Cl)c3)cc3sccc32)cc1	18µM*	?	.	.	.	?
C[C@@H]1CN([C@@H](C)CO)S(=O)(=O)c2ccc(-c3ccc(C#N)cc3)cc2O[C@@H]1CN(C)Cc1ccccn1	?	13µM*	.	.	.	1%
O=C(Cc1n[nH]c(=O)c2ccccc12)NCCN1CCCCCC1=O	.	.	.	.	.	12%
CCN(CC)c1ccc(NC(=O)Nc2ccccc2)cc1	-8%	?	?	?	-29%	-1%
Cc1cc(NC(=O)C2CCCN(S(=O)(=O)c3ccc(Br)s3)C2)ccc1Br (stereo not drawn)	?	13µM*	.	.	.	?
CCSc1nnc(NC(=O)CSc2nc3c(c(=O)n2CC)SC(C)C3)s1 (stereo not drawn)	13µM*	8.2µM*	?	18%	-13%	0%
COCCCNC(=O)C1CC(=O)N(CCc2c[nH]c3ccc(C)cc23)C1 (stereo not drawn)	.	.	.	.	.	15%
COCc1cc(C[C@@H]2CC[C@H](O)[C@@H](CNCc3ccc(F)cc3)O2)no1	.	.	.	.	.	0%[176 µM]
COc1ccccc1C1C=C(c2ccc(Cl)cc2)Nc2nc(-c3ccc(Cl)cc3)nn21 (stereo not drawn)	16µM*	?	.	.	.	?
CC1(C(=O)NCCC(F)(F)F)Cc2c(-c3cccc(C(N)=O)c3)ccnc2O1 (stereo not drawn)	?	0.82µM*	.	.	.	-4%
O=S(=O)(c1ccccc1)N1CCC(O)(CSc2ccc(Cl)cc2)CC1	?	26µM*	-6%	15%	?	1%
C[C@H](NC(=O)c1nc[nH]c1C(=O)N1CCN(c2ccccc2)CC1)C(=O)OC(C)(C)C	-4%	-15%	13%	?	?	-1%
C=C1CC[C@@H]2[C@](C)(CO)[C@H](O)CC[C@@]2(C)[C@@H]1C/C=C1/C(=O)OC[C@H]1O	3µM*	2.7µM*	.	.	.	.
CCOc1ccc(CNS(=O)(=O)c2ccc3c(c2)CC(C)N3C(C)=O)cc1OC (stereo not drawn)	13µM*	12µM*	.	.	.	-1%
CCC(C(=O)NCCC(C)C)N(C(=O)Cn1nnc(-c2ccc(C)cc2)n1)c1cccc(O)c1 (stereo not drawn)	?	16µM*	.	.	.	-39%
CC(C)(C)C1CCC(C(=O)Nc2nccs2)CC1 (stereo not drawn)	?	23µM*	?	4.5µM*	8.9µM*	12%
COc1cc2cc(C(=O)N[C@@H](C)C(=O)Nc3nccs3)n(C)c2c(OC)c1OC	.	.	.	.	.	0%
COC(=O)c1ccccc1NC(=O)CN(C)S(=O)(=O)c1c(C)noc1C	.	.	.	.	.	-11%
CCn1c(Cn2nnc(-c3ccccc3)n2)nnc1SCc1ccc(Cl)c(Cl)c1	21µM*	23µM*	?	1%	-3%	-22%
c1coc(-c2nc3nc4ccccc4nc3n2-c2ccc3c(c2)OCCO3)c1	-26%	-24%	16µM*	-1%	-5%	?
O=C(c1cn(-c2ccc(Cl)cc2)nn1)N1CCc2ccccc2C1	.	.	.	.	.	8%
Cc1ccc(C(=O)/C=C/c2ccc(-c3ccccc3Br)o2)cc1	.	.	.	.	.	1.1µM*
COC(=O)CN1CC(=O)N(c2ccccc2)C1=S	17%	-2%	-13%	1%	0%	-3%
O=C(c1ccccc1F)N1CCC2(Cc3ccccc3NC2=O)C1 (stereo not drawn)	.	.	.	.	.	-1%[176 µM]
CC1CCCN(c2ncnc3c2cnn3-c2ccc(Cl)cc2)C1 (stereo not drawn)	2%	-27%	?	-41%	-75%	?
SMILES	TDP1 cell CPT	DT40 TDP1 no CPT	ELG1 DNA repair	RORg inh	Gal4-VP16 FLuc	ALOX12 inh
O=C([C@@H]1C[C@H](Oc2cccnc2)CN1S(=O)(=O)Cc1ccccc1F)N1CCOCC1	.	.	.	.	.	54%
CCN(Cc1ccncc1)C(=O)c1cc(COc2c(C)cccc2C)on1	12µM*	?	17%	31%	?	4%
CN(C)S(=O)(=O)c1ccc(Cl)c(C(=O)Nc2cc(Cl)cc3cccnc23)c1	.	.	.	.	.	2%
C[C@H](O)[C@@H](C(=O)N1CCN(C(=O)OC(C)(C)C)CC1)n1cc(CCCCNC(=O)OC(C)(C)C)nn1	-23%	?	-6%	3%	6%	3%
O=C(O)c1cccc(NCc2ccc(Cl)cc2Cl)c1	.	.	.	.	.	-5%
Cc1cc(F)ccc1NC(=O)CCC1CCCN(C(=O)Cc2ccc3c(c2)OCO3)C1 (stereo not drawn)	.	.	.	.	.	9%
O=C(NC1CCCN(c2cc(-c3ccc(F)cc3)[nH]n2)C1)c1cccc(Cl)c1 (stereo not drawn)	.	.	.	.	.	11%
Cc1ccc2c(c1)C(=O)N1[C@H]3c4cc(C)ccc4OC[C@@H]3[C@H](c3ccccc3)[C@]1(C)C(=O)N2	12µM*	13µM*	-15%	.	.	-18%
CCC(C)NC(=O)CCn1c(=O)c2cccn2c2ccc(F)cc21 (stereo not drawn)	1%	-30%	-4%	33%	-3%	-3%
O=C(OCc1c(-c2ccccc2)ncc2ccccc12)c1ccc(F)cc1	?	16µM*	?	.	.	-17%
CCOc1ccc(C(=O)Nc2ccc(-n3nncc3-c3ccccc3)cc2)cc1OCC	18µM*	15µM*	.	.	.	-23%
Cc1cc(Br)ccc1Nc1nc(N)nc(N)c1N=O	10µM*	?	.	.	.	?
